Records with an inconclusive call do not appear. The source made the active and inactive calls. Calls follow the shape of the dose curve; as a rule, active = well fitted inhibition curve with a large enough effect; inconclusive = small, poorly fitted or top-dose-only effect; inactive = flat fitted curve, though single readings scatter.

This assay deals with Dual specificity tyrosine-phosphorylation-regulated kinase 1A (Homo sapiens) (UniProt Q13627). The assay is described as follows: Confirmation Assay for Inhibitors of Dyrk1a (Kinase-Glo Assay): KU probe. The conditions noted are these: Kinase-Glo ATP luminescence; series mostly up to 76.9 µM. An excerpt: NIH Molecular Libraries Probe Production Centers Network [MLPCN] NIH Chemical Genomics Center [NCGC] MLSCN Grant: 1R03MH084827-01 PI Name: Tom Misteli NCGC Assay Overview: The CMGC group of protein kinases which includes CDK-like kinases (Clk) and Dyks are essential kinases found in all eukaryotes. Clks have been implicated to play a role in the regulation of alternative splicing; while Dyrks, in particular over expression of Dyrk1A, has been linked to diseases as Down syndrome (DS; OMIM 190685) and Alzheimer disease (AD; OMIM 104300). Among the members of the CMGC group, the Clks and the Dyrks are very closely related therefore to determine validity and selectivity of an active compound observed in the CLK4 qHTS screen (AID:1770), a bioluminescent counter-screen against Dyrk1A was developed. In addition, potent and selective compounds against Dyrk1A were identified to further assess the role of this enzyme in DS and AD. Dyrk1A (Invitrogen, cat # PV3785) was assayed using ATP and DYRKtide (AnaSpec, cat# 62698) as substrates. Promega Kinase-Glo (cat# V6712) technology was used to detect the residual ATP following kinetic reaction. The Kinase-Glo Plus contains Ultra-Glo [5] luciferase and D-luciferin which generates a bioluminescence signal from the remaining ATP. No enzyme and harmine (Sigma, cat # 286044-1G), a compound shown to inhibit Dyrks were used as a positive control; while DMSO treatment was used as a negative control.
NCGC Assay Protocol Summary: Two uL/well of substrate solution (8uM Dyrktide, 2uM ATP, 25mM Tris-HCl pH 7.5, 10mM MgCl2 , 0.5mM EGTA, 5mM cystein, 0.01% Triton X-100 final concentration) was dispensed into 1536-well assay plates (Greiner, solid white, medium-binding plates) with Aurora Discovery BioRAPTR Flying Reagent Dispenser (FRD, Beckton-Dickenson). Compound solution (23 nL) was transferred to the assay plate using Kalypsys pin tool equipped with a 1536-pin tool. One uL/well enzyme solution (5nM Dyrk1A, 25mM Tris-HCl pH7.5, 10mM MgCl2, 0.5mM EGTA, 5mM cystein, 0.01% Triton X-100 final concentration) was then added using FRD yielding a total kinase reaction volume of 3uL/well. After 2 hours of room temperature incubation, 3uL Kinase-Glo detection reagent was added for a final assay volume of 6uL/well. The plates were spun for 30 seconds (1000 rpm) and incubated at ambient temperature for 2 minutes followed by a luminescence read using Perkin Elmer ViewLux plate reader at 3 seconds exposure time and 2x binning.
For orientation: Kinase-Glo measures the ATP left after a reaction by luminescence.
Consider `FC(F)(F)c1cccc(Nc2nccc(-c3ccc4c(c3)OCO4)n2)c1`, for which the Potency is 65.4 nM (active).

Turning to `CCCN(C)c1ncnc2ccc(-c3ccc4c(c3)OCO4)cc12`, the Potency was 260 nM (active). The entry for `COc1ccc(-c2ncccn2)cc1` is “inactive”; for `O=C(O)c1ccc(-c2ccc3ncnc(NCc4nccs4)c3c2)o1` it is 8230 nM (active); for `O=C(Nc1ccnc(-c2ccc3c(c2)OCO3)n1)c1ccncn1` it is “inactive”.

Regarding `Brc1cc(Br)cc(CNc2nccc(-c3ccc4c(c3)OCO4)n2)c1`, the Potency is 73.3 nM (active). For `c1coc(CNc2ncnc3ccc(-c4ccc5c(c4)OCO5)cc23)c1` the value was 104 nM (active).

With `Clc1ccc(Nc2nccc(-c3ccc4c(c3)OCO4)n2)cc1`, the Potency is 519 nM (active). For `Cc1noc(C)c1-c1nccc(NCc2ccc(Cl)cc2)n1` the value was “inactive”.

`c1cc(-c2ccoc2)nc(-c2ccoc2)n1`: the Potency is 20700 nM (active).

Turning to `c1cc(-c2ccc3c(c2)OCO3)nc(Nc2ccc3c(c2)OCO3)n1`, the Potency was 130 nM (active). For the molecule `COc1ccc(-c2nccc(NCc3ccc(Cl)cc3)n2)cc1`, the Potency entry is “inactive”. For the molecule `COc1ccc(-c2nccc(NCc3ccc(C)cc3)n2)cc1`, the Potency entry is “inactive”.

`Clc1cc(Cl)cc(CNc2ncncc2-c2ccc3c(c2)OCO3)c1`: the Potency was 2600 nM (active). The figure for `CN(CC1CCCCO1)c1ncnc2ccc(-c3ccc4c(c3)OCO4)cc12` (stereo not given) is 207 nM (active); for `Clc1cc(CNc2ccnc(-c3ccc4c(c3)OCO4)n2)ccn1` it is 23200 nM (active). `COc1ccc(-c2nccc(NCc3ccc(Cl)c(Cl)c3)n2)cc1`: the Potency entry is “inactive”.

For `Cc1ccc(CNc2ccnc(-c3c(C)noc3C)n2)cc1`, the Potency entry is “inactive”. The figure for `O=C(O)c1ccc(-c2ccc3ncnc(N4CCOCC4)c3c2)o1` is 26000 nM (active); for `Brc1ccc(CNc2nccc(-c3ccc4c(c3)OCO4)n2)cc1Br` it is 823 nM (active); for `c1cncc(CNc2ccnc(-c3cccc4ccccc34)n2)c1` it is 41200 nM (active). For `Clc1ccc(CNc2ccnc(-c3ccc4c(c3)OCO4)n2)cc1Cl` the value was “inactive”.

In the case of `Clc1cc(Cl)cc(CNc2ccnc(-c3ccc4c(c3)OCO4)n2)c1`, the Potency entry is “inactive”. For `c1cncc(CNc2cc(-c3ccc4c(c3)OCO4)ncn2)c1` the value was 16400 nM (active); for `c1nc(NCC2CCOC2)c2cc(-c3ccc4c(c3)OCO4)ccc2n1` (stereo not given), 92.3 nM (active). For the molecule `Cc1csc(CN(C)c2ncnc3ccc(-c4ccc5c(c4)OCO5)cc23)n1`, the Potency is 23.2 nM (active). The entry for `COc1ccc(CNc2ccnc(-c3ccc(N(C)C)cc3)n2)cc1` is “inactive”; for `Clc1ccc(CNc2ncncc2-c2ccc3c(c2)OCO3)cc1Cl` it is 4120 nM (active). For `COc1ccc(CNc2ccnc(-c3c(C)noc3C)n2)cc1` the value was “inactive”; for `CCNC(=O)c1ccc(-c2ccc3ncnc(NCC4CCCO4)c3c2)o1` (stereo not given), 2600 nM (active).

`c1cnc(-c2ccc3c(c2)OCO3)nc1`: the Potency entry is “inactive”. The figure for `c1nc(NCC2CC2)c2cc(-c3ccc4c(c3)OCO4)ccc2n1` is 41.2 nM (active). The figure for `c1cncc(CNc2ccnc(-c3ccc4[nH]ncc4c3)n2)c1` is 654 nM (active); for `O=[N+]([O-])c1cc(Nc2nccc(-c3ccc4c(c3)OCO4)n2)cc(C(F)(F)F)c1` it is 146 nM (active). The figure for `O=C(O)c1ccc(-c2ccc3ncnc(NCC4CCCO4)c3c2)o1` (stereo not given) is 20700 nM (active); for `Clc1ccc(CNc2nccc(-c3ccc4cn[nH]c4c3)n2)cc1Cl` it is 412 nM (active).

Turning to `COc1ccc(-c2ccnc(NCc3ccc(Cl)c(Cl)c3)n2)cc1`, the Potency was 733 nM (active). The entry for `COc1ccc(-c2nccc(NCc3ccccc3)n2)cc1` is “inactive”; for `CN(C)c1ccc(-c2ncccn2)cc1` it is “inactive”; for `Clc1ccc(CNc2nccc(-c3ccc4c(c3)OCO4)n2)cc1Cl` it is 164 nM (active).

(Values after PubChem BioAssay AID624093 (National Center for Advancing Translational Sciences (NCATS), 2012).)
